# Laboratory results reported in PubChem BioAssay (NCATS).
# Values without a mark were called inactive. Inconclusive results are not listed. Where a call stands in place of a potency, no number is given. Activity calls are given as the source filed them. Unless noted, calls come from the whole dose curve; as a rule, active = well fitted curve in the direction sought with a large enough effect; inconclusive = small, poorly fitted or top-dose-only effect, or another doubt; inactive = no such curve, though single readings can be large; an effect the other way counts as inactive or inconclusive.
# Columns and labels:
# [1] = Cell Viability - LYMP2-001 (AID 921); note: series mostly up to about 92 µM; nearly all actives have a fitted effect of over 70% in size
# How it was run: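 Steps: seed 2500 lymphoblastoid cells/well; 5 hr, 37 C; add compound; 24 hr, 37 C; CellTiter-Glo reagent, 30 min room temperature; read luminescence. Concentration-response modeled by Hill equation for AC50.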
# [2] = MultiTox-Fluor Cytotoxicity Assay - LYMP1-001 - Dead Cells (AID 946)
# How it was run: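 AC50 from Hill fit of concentration-response; data normalized to DMSO (basal) and 15 uM tetraoctylammonium bromide (100%). LYMP1-001 lymphoblastoid cells, 2500/well, 16 hr compound at 37 C; dead-cell protease fluorescence, Ex/Em 485/520.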
# [3] = MultiTox-Fluor Cytotoxicity Assay - LYMP1-001 - Live Cells (AID 947)
# [4] = Cell Viability - LYMP1-002 - Assay at 16 hr (AID 948)
# How it was run: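 Seed 2500 LYMP1-002 cells per well in complete medium and hold 5 hr at 37 C. Add compound across a concentration series and incubate 16 hr at 37 C. Add CellTiter-Glo, wait 30 min at room temperature, read luminescence.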
# [5] = MultiTox-Fluor Cytotoxicity Assay - LYMP1-002 - Dead Cells (AID 960); note: nearly all actives have a fitted effect of over 60% in size; note: potency is the fitted concentration of half-maximal effect
# How it was run: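 Human lymphoblastoid cells (LYMP1-002), 2500/well in complete medium, were exposed to compounds for 16 hr at 37 C. Dead-cell protease activity was read as bis-AAF-R110 fluorescence (Ex/Em 485/520), normalized to DMSO and 15 uM tetraoctylammonium bromide; AC50 from Hill fits.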
# [6] = MultiTox-Fluor Cytotoxicity Assay - LYMP1-003 - Dead Cells (AID 961); note: nearly all actives have a fitted effect of over 70% in size
# How it was run: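 Human lymphoblastoid LYMP1-003 cells (2500/well) were treated with compounds for 16 hr at 37 C in complete medium. Dead-cell protease release was read by bis-AAF-R110 fluorescence (Ex/Em 485/520). AC50 came from Hill fits, normalized to DMSO and 15 uM tetraoctylammonium bromide.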
# [7] = MultiTox-Fluor Cytotoxicity Assay - LYMP1-003 - Live Cells (AID 962);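 note: cytotoxic hits lower the live-cell protease signal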
# How it was run: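 LYMP1-003 human lymphoblastoid cells (2500/well) in complete medium were preincubated 5 hr at 37 C, then exposed to compounds for 16 hr at 37 C. Live-cell protease cleavage of GF-AFC read by fluorescence (Ex/Em 405/510); AC50 from Hill fits.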
# [8] = Cell Viability - LYMP1-003 - Assay at 24 hr (AID 963)
# How it was run: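 Human lymphoblastoid LYMP1-003 cells (2500/well) were rested 5 hr at 37 C, then exposed to compounds in complete medium for 24 hr at 37 C. Cellular ATP was quantified by CellTiter-Glo luminescence, and AC50 values came from Hill fits of concentration-response data.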
# [9] = Cell Viability - LYMP1-003 - Assay at 40 hr (AID 964); note: series mostly up to about 92 µM; nearly all actives have a fitted effect of over 60% in size
# How it was run: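 Human lymphoblastoid LYMP1-003 cells, 2500/well in complete medium, rested 5 hr at 37 C, then exposed to compounds for 40 hr at 37 C. Viability read as intracellular ATP by CellTiter-Glo luminescence; AC50 from Hill fits of concentration-response data.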
# [10] = Cell Viability - LYMP2-003 (AID 965);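 note: cells exposed to compounds for 24 h before reading; nearly all actives have a fitted effect of over 50% in size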
# How it was run: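 Seed 2500 lymphoblastoid cells/well; incubate 5 hr, 37 C; add compounds; incubate 24 hr, 37 C; add CellTiter-Glo, 30 min RT; read luminescence. AC50 from Hill fit.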
# [11] = Cell Viability - LYMP2-004 (AID 966); note: nearly all actives have a fitted effect of over 65% in size
# How it was run: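 Human lymphoblastoid cells (2500/well) in complete medium were treated with compounds for 24 hr at 37 C, then intracellular ATP was measured by CellTiter-Glo luminescence. AC50 values came from Hill-equation fits of concentration-response data.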
# [12] = Cell Viability - LYMP2-005 (AID 967); note: series mostly up to about 92 µM
# How it was run: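 Acute cytotoxicity is scored as a concentration-dependent drop in intracellular ATP in human lymphoblastoid LYMP2-005 cells after 24 h compound treatment. ATP is quantified by luciferase luminescence, and AC50 is derived by Hill-equation modelling.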
# [13] = qHTS Assay for Identification of Small Molecule Agonists for Hypoxia Response Element Signaling Pathway (AID 914; active = well fitted activation curve with a large enough effect in the signal ratio, with a control signal flat, not every such curve was filed as active; the % refers to the signal ratio); details: ME-180 (cervical carcinoma) HRE-bla reporter, beta-lactamase ratio, CoCl2, 17 h; hits give high values
# How it was run: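 Compounds in a titration series were added to ME-180 reporter cells alongside an EC50 level of CoCl2. After 17 hours, beta-lactamase activity was read as the 460nm/530nm emission ratio of CCF4, giving AC50 values.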
# [14] = Confirmation and Secondary Assay for Modulators of Hemoglobin Beta Chain Splicing at IVS2 654 locus (AID 910);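 note: per-well total GFP intensity by laser scanning cytometry after 2-day treatment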
# How it was run: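 HeLa cells stably carrying EGFP interrupted by mutant beta-globin IVS2-654 intron (CMV-driven) were treated with compound for 2 days at 37C; corrected splicing was scored as total peak GFP intensity per well (488 nm excitation, 500-520 nm emission).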
# [15] = Confirmation and Secondary Assay for Modulators of Hemoglobin Beta Chain Splicing at IVS2 705 locus (AID 930);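 note: HeLa cells stably expressing the EGFP-705 splicing reporter; GFP fluorescence per well restored by corrected splicing of the IVS2-705 intron in EGFP; series mostly up to about 46 µM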
# How it was run: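 Assay measures total GFP intensity per well in HeLa EGFP-705 cells after 2 days with compound; mis-splicing normally truncates EGFP, so fluorescence indicates corrected splicing.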
# [16] = target: Pyruvate kinase PKM (Homo sapiens) (UniProt P14618); test: qHTS Assay for Activators of Human Muscle Pyruvate Kinase (AID 954; active = well fitted curve in the direction sought with a large enough effect, not every such curve was filed as active)
# How it was run: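 Luminescence from a luciferase ATP-detection/stop reagent reported PKM2 activity. Reactions contained 0.1 nM purified human enzyme, 0.5 mM PEP, 0.1 mM ADP and 7 mM MgCl2 at pH 7.2, run 1 h at RT.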
# [17] = target: Muscarinic acetylcholine receptor M1 (Rattus norvegicus) (UniProt P08482); test: qHTS Assay for Antagonists of Acetylcholine Muscarinic M1 Receptor: Kinetic Measurement of Intracellular Calcium Response (AID 943);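 note: Fluo-4 calcium signal as peak divided by basal fluorescence over 4 min; series mostly up to about 35 µM; nearly all actives have a fitted effect of over 75% in size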
# How it was run: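 CHO cells stably expressing rat M1 were loaded with no-wash Fluo-4 dye for 1 h at 37C, pre-incubated 10 min with compound, then challenged with EC80 carbachol (100 nM final); kinetic calcium read 4 min, peak/basal ratio.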
# [18] = target: Muscarinic acetylcholine receptor M1 (Rattus norvegicus) (UniProt P08482); test: qHTS Assay for Antagonists of Acetylcholine Muscarinic M1 Receptor: Measurement of IP-One Response (AID 944); note: nearly all actives have a fitted effect of over 75% in size
# How it was run: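 CHO cells expressing rat M1 receptor, recovered overnight, were pre-incubated 10 min with compound, then stimulated 30 min with carbachol at EC80 (200 nM) in LiCl-containing buffer, pH 7.4. IP1 accumulation was read by HTRF (620/665 nm).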
# [19] = target: Pyruvate kinase (Leishmania mexicana) (UniProt Q27686); test: qHTS Validation Assay for Inhibitors of Leishmania Mexicana Pyruvate Kinase (AID 945)
# How it was run: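 Pyruvate kinase activity of E451W LmPYK (0.2 nM) was followed as ATP output after 1 h at room temperature with 0.5 mM PEP and 0.1 mM ADP, detected by PKLight luminescence.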
# Pyruvate kinase PKM (Homo sapiens), sequence (P14618 whole entry, looked up): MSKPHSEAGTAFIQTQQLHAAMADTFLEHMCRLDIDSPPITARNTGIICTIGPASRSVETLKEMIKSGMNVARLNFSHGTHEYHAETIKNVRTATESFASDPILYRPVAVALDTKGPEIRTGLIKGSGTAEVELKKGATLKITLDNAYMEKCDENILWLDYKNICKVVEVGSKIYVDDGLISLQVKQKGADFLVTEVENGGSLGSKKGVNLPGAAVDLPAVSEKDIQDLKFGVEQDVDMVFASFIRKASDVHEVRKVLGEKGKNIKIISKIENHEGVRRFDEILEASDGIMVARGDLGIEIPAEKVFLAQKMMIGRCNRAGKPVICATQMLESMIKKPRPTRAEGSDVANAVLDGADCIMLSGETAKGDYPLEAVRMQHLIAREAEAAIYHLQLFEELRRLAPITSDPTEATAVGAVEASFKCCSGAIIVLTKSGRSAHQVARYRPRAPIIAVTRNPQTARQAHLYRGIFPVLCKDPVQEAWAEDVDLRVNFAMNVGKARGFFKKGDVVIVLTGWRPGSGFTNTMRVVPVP
# Pyruvate kinase (Leishmania mexicana), sequence (Q27686 2-499 E452W): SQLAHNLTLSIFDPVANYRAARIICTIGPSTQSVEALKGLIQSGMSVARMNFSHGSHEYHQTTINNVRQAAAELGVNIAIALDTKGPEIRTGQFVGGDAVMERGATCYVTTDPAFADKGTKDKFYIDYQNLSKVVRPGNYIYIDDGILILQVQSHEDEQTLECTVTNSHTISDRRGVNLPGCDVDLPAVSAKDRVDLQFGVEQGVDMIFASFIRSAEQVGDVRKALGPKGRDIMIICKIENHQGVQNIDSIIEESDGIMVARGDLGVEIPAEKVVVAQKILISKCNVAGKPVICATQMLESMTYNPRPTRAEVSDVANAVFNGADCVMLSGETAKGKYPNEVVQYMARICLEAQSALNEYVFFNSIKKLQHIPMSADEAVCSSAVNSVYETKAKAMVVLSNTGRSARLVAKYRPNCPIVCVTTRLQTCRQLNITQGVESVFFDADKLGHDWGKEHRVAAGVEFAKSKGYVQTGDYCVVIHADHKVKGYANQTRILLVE
# Muscarinic acetylcholine receptor M1 (Rattus norvegicus), sequence (P08482 whole entry, looked up): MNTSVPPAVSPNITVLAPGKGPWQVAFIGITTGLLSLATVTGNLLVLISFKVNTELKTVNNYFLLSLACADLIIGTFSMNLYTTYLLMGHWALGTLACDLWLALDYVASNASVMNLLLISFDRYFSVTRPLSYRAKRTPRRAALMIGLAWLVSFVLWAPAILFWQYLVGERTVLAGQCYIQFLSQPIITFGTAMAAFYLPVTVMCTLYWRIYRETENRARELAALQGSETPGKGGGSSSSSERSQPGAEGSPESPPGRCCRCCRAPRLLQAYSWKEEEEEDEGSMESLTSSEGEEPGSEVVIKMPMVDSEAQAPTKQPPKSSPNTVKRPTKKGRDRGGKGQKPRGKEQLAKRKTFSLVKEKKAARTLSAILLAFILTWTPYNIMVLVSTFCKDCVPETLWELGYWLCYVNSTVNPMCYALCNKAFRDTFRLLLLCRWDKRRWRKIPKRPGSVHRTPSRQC
compound,measurement,setting,value
O=C(O)c1cc(=O)[nH]c(=O)[nH]1,Potency,[1],inactive
same,Potency,[2],inactive
same,Potency,[3],inactive
same,Potency,[4],inactive
same,Potency,[5],inactive
same,outcome,[6],inactive
same,Potency,[7],inactive
same,Potency,[8],inactive
same,Potency,[9],inactive
same,Potency,[10],inactive
same,Potency,[11],inactive
same,Potency,[12],inactive
CNNCc1ccc(C(=O)NC(C)C)cc1,activation,[13],9.99%
CC[C@H](C)C(=O)O[C@H]1C[C@@H](C)C=C2C=C[C@H](C)[C@H](CC[C@@H]3C[C@@H](O)CC(=O)O3)[C@H]21,Potency,[1],inactive
same,Potency,[2],inactive
same,Potency,[3],inactive
same,Potency,[4],inactive
same,outcome,[6],inactive
same,Potency,[7],inactive
same,Potency,[8],inactive
NC(=O)N1c2ccccc2CC(=O)c2ccccc21,Potency,[14],inactive
same,Potency,[15],inactive
CC(=O)[C@H]1CC[C@H]2[C@@H]3CCC4=CC(=O)CC[C@]4(C)[C@H]3CC[C@]12C,Potency,[1],inactive
same,Potency,[3],inactive
same,outcome,[16],inactive
same,Potency,[5],15.8 µM (active)
same,Potency,[7],inactive
CCn1cc(C(=O)O)c(=O)c2cc(F)c(N3CCNCC3)cc21,Potency,[14],inactive
same,Potency,[15],inactive
COC(=O)Nc1nc2ccc(S(=O)c3ccccc3)cc2[nH]1 (stereo unspecified),Potency,[15],inactive
Cc1ccc(S(=O)(=O)N[C@@H](Cc2ccccc2)C(=O)CCl)cc1,outcome,[17],inactive
same,outcome,[18],inactive
same,outcome,[19],inactive
same,outcome,[16],inactive
CC(C)(C)NC(=O)[C@H]1CC[C@H]2[C@@H]3CC[C@H]4NC(=O)C=C[C@]4(C)[C@H]3CC[C@]12C,outcome,[19],inactive
same,outcome,[16],inactive
